Experiment [1] can be described thus: CCTE_Simmons_MITO_basal_resp_rate: CCTE's HepG2 Seahorse XF Respirometric Screening Assay at Basal Respiratory State, Simmons Lab (AID 2284001). To be noted: actives raise or lower the signal. The essentials:
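Readout is oxygen consumption rate after test compound injection, measured by Seahorse XF in HepG2 cells. Seven concentrations from 125 nM up to 100 uM final are tested, and activity in either direction is fitted against DMSO.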

Experiment [2] is described as follows: CCTE_Simmons_MITO_inhib_resp_rate: CCTE's HepG2 Seahorse XF Respirometric Screening Assay at Inhibited Respiratory State [full ETC block], Simmons Lab (AID 2284006). To be noted: actives raise or lower the signal. The essentials: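 Seahorse respirometry, HepG2, 72 min total, 6-min mix/measure cycles. Cpd 125 nM–100 uM final ×7, n=3 biological. Sequential FCCP, rotenone/antimycin A; inhibited-respiration OCR, bidirectional fit vs DMSO.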

Experiment [3] is described as follows: CCTE_Simmons_MITO_viability: CellTiter-Glo Viability Assessment for CCTE's HepG2 Seahorse XF Respirometric Screening Assay [post-hoc], Simmons Lab (AID 2284007; active means hit-call score of the fitted dose curve at least 0.9, where 1 is the maximum;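 on AC50: cells exposed to chemical for 90 min before the ATP read; actives lower ATP signal relative to DMSO baseline meaning reduced viability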). The essentials: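 Cytotoxicity readout: ATP quantitation via luciferase in HepG2 cells treated 90 min with seven titrated concentrations (125 nM to 100 uM, final). Curves fitted relative to DMSO negative control, three biological replicates per concentration.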
In general terms: ATP-based viability assays read luminescence as a measure of living cells.

The nature of experiment [4]: CCTE_Shafer_MEA_acute_spike_number: CCTE's Neural Acute Assay for Total Number of Spikes, Shafer Lab (AID 2284008).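 On AC50: curve fitted for decrease in spike count so AC50 reflects inhibitors.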 The essentials: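 Rat primary cortical neurons on 48-well MEA plates, DIV 13 or 15, at 37 C. 40 min baseline then 40 min with compound (0.03-40 uM); spikes detected at 8x rms noise, expressed as percent change from baseline.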
A short description of experiment [5]: CCTE_Shafer_MEA_acute_firing_rate_mean: CCTE's Neural Acute Assay for Mean Firing Rate, Shafer Lab (AID 2284009).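 Further: analyzed for loss of signal so actives lower firing rate relative to DMSO.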 The essentials: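 Spontaneous spiking of primary rat cortical networks, DIV 13/15, 37 C. Compound 0.03-40 uM, n ≥3 wells; 40 min baseline vs 40 min treated. Endpoint fitted in loss-of-signal direction against DMSO.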
Experiment [6] can be described thus: CCTE_Harrill_HTTr_Viability_MCF7: CCTE's 6-hour Cell Viability Assessment for the High-Throughput Transcriptomics (HTTr) Platform, in MCF-7 cells cultured in DMEM + 10% fetal bovine serum, Harrill Lab (AID 2284010). The essentials: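 Read-out is propidium iodide gain of signal by high-content imaging, reflecting membrane integrity loss. Measurements are taken 6 h after dosing, eight concentrations per chemical, with DMSO serving as baseline for bidirectional curve fitting.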

Experiment [7] is described as follows: CCTE_Harrill_HTTr_Apoptosis_MCF7: CCTE's 6-hour Apoptosis Assessment for the High-Throughput Transcriptomics (HTTr) Platform, in MCF-7 cells cultured in DMEM + 10% fetal bovine serum, Harrill Lab (AID 2284011). The essentials: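 MCF-7 cells in DMEM + 10% FBS exposed 6 h to chemicals over an eight-point dilution series. Caspase-3/7 activation imaged by high-content CellEvent Green staining; fitted bidirectionally versus DMSO.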

Experiment [8] can be described thus: CCTE_Harrill_HTTr_CellCount_MCF7: CCTE's Cell Proliferation Assessment for the High-Throughput Transcriptomics (HTTr) Platform, Harrill Lab (AID 2284012; active means hit-call score of the fitted dose curve at least 0.9, where 1 is the maximum;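 further: cells exposed to compound for six hours; intended direction is loss of nuclei count meaning fewer cells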). The essentials: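 Cell count served as viability reporter: loss of Hoechst-stained nuclei, counted by high content imaging, marks decreased growth or survival. Exposure was 6 h in MCF-7 cells across eight concentrations, with DMSO as baseline.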

The nature of experiment [9]: CCTE_Shafer_MEA_acute_burst_number: CCTE's Neural Acute Assay for Single-Electrode Bursts, Shafer Lab (AID 2284013). The essentials: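 Burst totals were derived with adaptive spike detection (8x rms threshold) on filtered signals from rat cortical cultures; change relative to pre-treatment baseline after 40-min compound exposure (0.03-40 uM) was fitted in the negative direction against DMSO.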

Experiment [10] is described as follows: CCTE_Shafer_MEA_acute_burst_duration_mean: CCTE's Neural Acute Assay for Mean Burst Duration, Shafer Lab (AID 2284014).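 Further: hits are decreases in mean burst duration relative to DMSO controls.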 The essentials: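 Acute exposure of mature rat cortical networks (DIV 13 or 15) grown on microelectrode arrays to 0.03-40 uM compound. Mean burst duration compared with the 40-min pre-dose baseline over a 40-min post-dose recording at 37 C.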

The next experiment concerns DIO1 (gene 1733). Description: CCTE_GLTED_hDIO1: CCTE's human Deiodinase 1 (DIO1) Inhibition Assay, Great Lakes Toxicology and Ecology Division (GLTED) Lab (AID 2283987; active means hit-call score of the fitted dose curve at least 0.9, where 1 is the maximum;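 further: isolated human DIO1 enzyme in a cell-free setup rather than cells; enzyme activity read as free iodide liberated from substrate via Sandell-Kolthoff colorimetry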). The essentials:
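Cell-free human DIO1 enzyme incubated 3 h with test chemical; iodide freed from substrate then measured by Sandell-Kolthoff absorbance. Run in triplicate; loss of signal relative to DMSO taken as inhibition.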

The target of experiment [11] is Nucleoli Translocation, AR (gene 367) (UniProt P10275). Description: UPITT_HCI_U2OS_AR_TIF2_Nucleoli_Antagonist: University of Pittsburgh U2OS Androgen Receptor-Transcriptional Intermediary Factor 2 (AR-TIF2) Antagonism High Content Imaging Assay for Nucleoli Translocation (AID 2283997; active means hit-call score of the fitted dose curve at least 0.9, where 1 is the maximum). The essentials:
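An antagonist-mode imaging screen: engineered U2OS (AR-RFP, TIF2-GFP) exposed to 20 uM compound, 0.2% DMSO. Activity reflects nucleolar red fluorescence change relative to DHT baseline.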

For experiment [12] the target is unchanged. Kind of experiment: UPITT_HCI_U2OS_AR_TIF2_Nucleoli_Agonist: University of Pittsburgh U2OS Androgen Receptor-Transcriptional Intermediary Factor 2 (AR-TIF2) Agonism High Content Imaging Assay for Nucleoli Translocation (AID 2283998; active means hit-call score of the fitted dose curve at least 0.9, where 1 is the maximum). The essentials: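 U2OS cells expressing RFP-tagged human AR and GFP-tagged TIF2; red fluorescence in nucleoli quantified by high-content imaging. Primary screen at 20 uM final (0.2% DMSO); concentration-response 0.195–50 uM (0.5% DMSO), fitted upward versus DMSO.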

The target of experiment [13] is Ratio of Nucleoli Translocation and Cytoplasm, AR (gene 367) (UniProt P10275). Kind of experiment: UPITT_HCI_U2OS_AR_TIF2_Nucleoli_Cytoplasm_Ratio_Antagonist: University of Pittsburgh U2OS Androgen Receptor-Transcriptional Intermediary Factor 2 (AR-TIF2) Antagonism High Content Imaging Assay for Ratio of Nucleoli Translocation and Cytoplasm (AID 2283999; active means hit-call score of the fitted dose curve at least 0.9, where 1 is the maximum;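 further: antagonists lower the DHT-driven ratio of nucleolar to cytoplasmic red signal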). The essentials: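 Compounds were added to U2OS cells carrying red-fluorescent AR and green-fluorescent TIF2, first at 20 uM, with hits confirmed in triplicate and titrated from 0.195 to 50 uM. Nucleolar versus cytoplasmic AR-RFP fluorescence was then quantified by imaging, with analysis relative to DHT.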
Chain of Ratio of Nucleoli Translocation and Cytoplasm, AR (gene 367) (P10275 whole entry, looked up): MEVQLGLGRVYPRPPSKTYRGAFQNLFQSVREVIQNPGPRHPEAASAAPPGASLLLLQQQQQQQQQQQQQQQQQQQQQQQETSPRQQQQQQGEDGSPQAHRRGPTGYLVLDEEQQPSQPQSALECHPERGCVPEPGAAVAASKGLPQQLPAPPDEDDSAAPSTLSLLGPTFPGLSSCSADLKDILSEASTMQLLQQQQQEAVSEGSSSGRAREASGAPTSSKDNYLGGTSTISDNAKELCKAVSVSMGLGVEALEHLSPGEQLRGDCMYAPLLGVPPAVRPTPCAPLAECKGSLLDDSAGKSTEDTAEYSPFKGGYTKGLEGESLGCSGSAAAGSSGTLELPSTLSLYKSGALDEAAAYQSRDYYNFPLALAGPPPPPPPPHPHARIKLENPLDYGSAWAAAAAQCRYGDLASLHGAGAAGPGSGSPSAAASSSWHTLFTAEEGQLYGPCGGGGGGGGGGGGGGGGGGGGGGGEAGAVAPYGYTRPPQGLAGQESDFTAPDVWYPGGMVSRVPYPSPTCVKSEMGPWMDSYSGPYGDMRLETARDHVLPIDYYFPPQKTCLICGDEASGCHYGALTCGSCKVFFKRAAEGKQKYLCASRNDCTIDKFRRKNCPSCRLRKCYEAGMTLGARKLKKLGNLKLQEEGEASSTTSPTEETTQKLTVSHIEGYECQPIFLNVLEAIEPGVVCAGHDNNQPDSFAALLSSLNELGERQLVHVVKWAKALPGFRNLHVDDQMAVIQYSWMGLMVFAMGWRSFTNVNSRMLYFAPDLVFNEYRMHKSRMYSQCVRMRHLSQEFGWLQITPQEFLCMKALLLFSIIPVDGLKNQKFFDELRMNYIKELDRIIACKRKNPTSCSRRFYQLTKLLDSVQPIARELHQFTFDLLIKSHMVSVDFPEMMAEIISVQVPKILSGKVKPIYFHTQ

The target is the same in experiment [14]. Description: UPITT_HCI_U2OS_AR_TIF2_Nucleoli_Cytoplasm_Ratio_Agonist: University of Pittsburgh U2OS Androgen Receptor-Transcriptional Intermediary Factor 2 (AR-TIF2) Agonism High Content Imaging Assay for Ratio of Nucleoli Translocation and Cytoplasm (AID 2284000; active means hit-call score of the fitted dose curve at least 0.9, where 1 is the maximum;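 further: hits raise the red nucleolar to cytoplasm ratio above vehicle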). The essentials: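 Primary screen at 20 uM final (0.2% DMSO), then triplicate confirmation and dose-response from 0.195 to 50 uM final (0.5% DMSO). Cells: U2OS with AR-RFP and TIF2-GFP. Endpoint is the nucleoli/cytoplasm red-fluorescence ratio, gain-of-signal vs DMSO.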

Several values for one entry are separate records, joined by “and”; a condition that tells them apart may be missing. Equal entries are not always repeated. Inconclusive results are not listed. Activity calls are given as the source filed them. How the source made its calls, unless noted: active means hit-call score of the fitted dose curve at least 0.9, where 1 is the maximum; inactive means score below 0.9.

Chain of Nucleoli Translocation, AR (gene 367) (P10275 whole entry, looked up): as above

A word on the AC50: it is the midpoint of the concentration-response curve, whichever way the signal moves. With `FC(F)C(F)(F)OCC(Cn1cncn1)c1ccc(Cl)cc1Cl` (configuration not stated), the AC50 in [1] is 12.8 µM (active); in experiment [3], 16.9 µM (active); in [4], 5.94 µM (active); in experiment [5], 5.92 µM (active). Besides, the outcome in experiment [2], in [6], in experiment [7], in experiment [8], in [9] and in experiment [10] was inactive.
Turning to `O=[N+]([O-])c1cc(C(F)(F)F)c(Cl)c([N+](=O)[O-])c1Nc1ncc(C(F)(F)F)cc1Cl`, the AC50 with DIO1 (gene 1733) is 19.4 µM (active); in [1] it was 14.2 µM (active); in experiment [4], 0.351 µM (active); in experiment [5] it was 0.35 µM (active); in [6], 21.5 µM (active); in experiment [9] it was 0.322 µM (active). Further, the AC50 in experiment [10] was 1.59 µM (active). For the same molecule, the result in experiment [2], in experiment [3], in experiment [7] and in experiment [8] was inactive.
For the molecule `CC(C)N(C(=O)SCC(Cl)=C(Cl)Cl)C(C)C`, the outcome in experiment [1], in [2], in experiment [3], in experiment [6], in [7] and in [9] was inactive. Further, in [10], the molecule was classed as inactive. The AC50 in experiment [4] is 8.85 µM (active) and 5.81 µM (active); in [5] it was 8.79 µM (active) and 5.81 µM (active).
Consider `C#CCC1=C(C)C(OC(=O)C2C(C=C(C)C)C2(C)C)CC1=O` (configuration not stated), for which the AC50 in experiment [1] is 34.9 µM (active); in [4], 27.4 µM (active); in [5], 27.4 µM (active); in experiment [9], 13.3 µM (active); in [10] it was 15.5 µM (active). The molecule was called inactive in [2], in [3], in experiment [6] and in [7].
Turning to `CCCSP(=O)(OCC)SCCC`, the call in experiment [11], in experiment [12], in [13], in [14], in [2] and in experiment [3] was inactive. The result in experiment [6], in experiment [7] and in experiment [8] was inactive. Further, the AC50 in experiment [1] was 32.8 µM (active).
As for `CCC(=O)Nc1ccc(Cl)c(Cl)c1`, the AC50 is 14.3 µM (active) in experiment [11] and 41.1 µM (active) in experiment [1]. Further, the result in [13], in experiment [14], in [2], in experiment [3], in experiment [6] and in [7] was inactive.
Take `CC(C)=CC1C(C(=O)OCN2C(=O)C3=C(CCCC3)C2=O)C1(C)C` (configuration not stated): the result in [11], in experiment [12], in experiment [13], in experiment [2], in experiment [3] and in experiment [4] was inactive. In addition, the call in experiment [5], in [6], in [7], in [8], in experiment [9] and in experiment [10] was inactive. Further, in experiment [1], the AC50 was 42.5 µM (active).
With `Cc1nn(-c2cc(NS(C)(=O)=O)c(Cl)cc2Cl)c(=O)n1C(F)F`, the call in experiment [11], in experiment [12], in experiment [13], in [14], in experiment [6] and in [7] was inactive. In addition, in experiment [8], the molecule was called inactive.
Consider `CCOC(=O)COc1cc(-c2nn(C)c(OC(F)F)c2Cl)c(F)cc1Cl`, for which the call in [11], in experiment [12], in experiment [14], in experiment [6] and in [7] was inactive.
As for `C[Si](Cn1cncn1)(c1ccc(F)cc1)c1ccc(F)cc1`, the AC50 in experiment [1] was 13.9 µM (active); in experiment [3], 10.3 µM (active); in [4], 4.69 µM (active); in experiment [5] it was 4.69 µM (active); in [9], 4.3 µM (active). Besides, the molecule was classed as inactive in experiment [2], in [6], in experiment [7], in experiment [8] and in experiment [10].
As to `CSc1nnc(C(C)(C)C)c(=O)n1N`, the outcome in [6] and in experiment [7] was inactive.
Regarding `CCCSP(=O)(OCC)Oc1ccc(Br)cc1Cl` (configuration not stated), the result in experiment [1], in [2], in [6], in [7] and in experiment [8] was inactive.
For the molecule `CCOP(=S)(OCC)OC(Cl)C(Cl)(Cl)Cl` (configuration not stated), the result in experiment [6], in [7] and in experiment [8] was inactive.
With `COP(=O)(NC(C)=O)SC` (configuration not stated), the outcome in experiment [4], in experiment [5], in [6], in experiment [7], in experiment [8] and in [9] was inactive. For the same molecule, in experiment [10], the call was inactive.
As for `CC(C)[C@H](C(=O)O[C@H](C#N)c1cccc(Oc2ccccc2)c1)c1ccc(Cl)cc1`, the outcome in experiment [4], in [5], in experiment [6], in [7] and in experiment [10] was inactive. Also, the AC50 in [9] is 0.928 µM (active).
Regarding `CCC(=NOC/C=C/Cl)C1=C(O)CC(C2CCOCC2)CC1=O` (configuration not stated), the outcome in [6] and in [7] was inactive.
Take `CC1(C(=O)Nc2ccc(O)c(Cl)c2Cl)CCCCC1`: in experiment [1], the AC50 was 29.8 µM (active). For the same molecule, the molecule was classed as inactive in experiment [2], in experiment [3], in experiment [6] and in [7].

(Values after PubChem BioAssay (EPA / NIEHS).)
